Experimental data from PubChem BioAssay AID602244 (Sanford-Burnham Center for Chemical Genomics, 2012).
In all, about 360,000 compounds went through this assay and about 1,300 (0.36%) were called active. What follows is part of a selection rich in actives, with near analogues and random picks from the rest. Values without a mark were called inactive. Rule as the data show it: active = inhibition above about 34% (passing the limit was not always enough); inactive = the rest.

What follows are compounds tested against C-X-C chemokine receptor type 6 (Homo sapiens) (UniProt O00574) (assay: blockade of CXCL16-induced CXCR6 beta-arrestin recruitment – cell-based, luminescence, CHO-K1 PathHunter, 1536-well, primary screen (AID 602244;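 also: antagonist mode with CXCL16 agonist at 10 nM final; 0% = 10 nM CXCL16 with DMSO and 100% = unstimulated wells without agonist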)). Details: at 20 µM, hits give high values.
C-X-C chemokine receptor type 6 (Homo sapiens), sequence (O00574 whole entry, looked up): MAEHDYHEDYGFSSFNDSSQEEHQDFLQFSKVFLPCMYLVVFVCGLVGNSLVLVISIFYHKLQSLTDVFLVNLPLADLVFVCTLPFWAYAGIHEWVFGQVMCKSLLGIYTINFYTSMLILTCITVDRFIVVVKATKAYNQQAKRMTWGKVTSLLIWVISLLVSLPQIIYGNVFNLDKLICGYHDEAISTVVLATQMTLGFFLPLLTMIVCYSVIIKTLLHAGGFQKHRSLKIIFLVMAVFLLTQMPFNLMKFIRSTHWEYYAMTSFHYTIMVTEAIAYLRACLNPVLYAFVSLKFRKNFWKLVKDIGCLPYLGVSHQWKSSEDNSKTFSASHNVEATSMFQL

| Structure (SMILES) | inhibition |
| --- | --- |
| COc1ccc(-c2csc(Cc3nc(O)cs3)n2)cc1 | 66.9% (active) |
| O=C1CCC(=O)N1CCC(=O)N(C(=O)NC1CCCCC1)C1CCCCC1 | 0% |
| CCCCn1c(N)c(N(CC(C)C)C(=O)c2cccc(S(=O)(=O)N3CCN(C(C)=O)CC3)c2)c(=O)[nH]c1=O | 1.2% |
| Cc1ccc(OCCCCc2c(C)n[nH]c2C)cc1 | -0.7% |
| COc1cccc(CC(=NO)c2cccc(OC)c2)c1 | 7.2% |
| CC[C@@H]1Cc2cc(O)ccc2C2=C1c1ccc(O)cc1C[C@H]2CC | -3.2% |
| Cc1cc(/C=C2/SC(=O)N(CC(=O)OC(C)C)C2=O)c(C)n1C | 1.9% |
| CN(CCCC(=O)Nc1nccs1)S(=O)(=O)c1ccc(Cl)cc1 | 0.8% |
| CCc1cc2c(=O)n(-c3ccccc3)c(SCC(=O)O)nc2s1 | -2% |
| CCCC1CCC(=NNC(=S)NCCc2ccccc2)CC1 (stereo not drawn) | 40% (active) |
| O=C(CSc1cccc2cccnc12)N/N=C/c1cccnc1 | 48.3% (active) |
| COC(=O)c1cc(OC)c(OC)cc1NC(=O)C1CCCO1 (stereo not drawn) | 0.8% |
| CC(NC(=O)Cn1cc(C(F)(F)F)cc(Cl)c1=O)c1ccccc1 (stereo not drawn) | -4.9% |
| Cc1ccc(/C=N/NC(=O)C2=NNC(c3ccccc3)(c3ccccc3)C2)c(O)c1 | 49.2% (active) |
| CCN(CC)P(=O)(/C(Cl)=C\Nc1c(C)n(C)n(-c2ccccc2)c1=O)N(CC)CC | 9.1% |
| O=[N+]([O-])c1c(NCCO)cc(Sc2nc3ccccc3s2)c2nonc12 | 94.3% (active) |
| Cc1cccc(N2C(=O)CC(SC(N)=Nc3ccccc3)C2=O)c1 (stereo not drawn) | 2.2% |
| COc1ccc(NC(=O)C2Cc3c(-c4ccc5c(c4)OCO5)ccnc3O2)cn1 (stereo not drawn) | -3.9% |
| COC(=O)CN1C(=O)[C@H]2[C@@H](/C=C/c3ccccc3)N3C(=O)CN(Cc4ccccc4)C(=O)[C@@]3(Cc3ccccc3)[C@H]2C1=O | -9.8% |
| CCc1noc(C)c1C(=O)N1CCCSC1=Nc1ccccc1OC | -1.3% |
| Cc1ccc2c(c1)N(CC(=O)NCCc1ccc(Cl)cc1)C(=O)c1cccnc1O2 | -3.1% |

| Structure (SMILES) | inhibition |
| --- | --- |
| COc1cccc(NCCC(=O)c2cccc([N+](=O)[O-])c2)c1 | 2.4% |
| CC(=O)Nc1nc(C)c(Cc2ccccc2)c(=O)[nH]1 | 4.4% |
| COCCN(C(=S)Nc1cccc(Cl)c1C)C(C)c1ccco1 (stereo not drawn) | 3.3% |
| COc1cc(C(C)=O)ccc1OC(=O)CN1C(=O)c2ccccc2C1=O | 1.2% |
| N#Cc1c(NC(=O)c2ccc(N3CCOCC3)c([N+](=O)[O-])c2)sc2c1CCCC2 | 15.6% |
| C=CCOc1ccc(Cl)cc1CNCCCN1CCOCC1 | -3% |
| CCN(CC)CCn1c(/N=C/c2cc(Br)ccc2O)nc2ccccc21 | 0.9% |
| O=c1ccc2c(-c3ccccc3S(=O)(=O)O)c3ccc(O)c(O)c3oc-2c1O | 47.9% (active) |
| Cc1ccc(CCCOC(=O)C[N+]2(C)CCCCC2)cc1 | -4.5% |
| CC1CCN(S(=O)(=O)c2ccc3c(ccn3CC(=O)O)c2)CC1 | 7.6% |
| COCCCNC(=S)NC(=O)c1ccc([N+](=O)[O-])cc1 | 75% (active) |
| COCCCNC(=S)NNC(=O)C(O)(c1ccccc1)c1ccccc1 | 14.6% |
| OCC1OC(n2cnc3c(N4CCCC4)ncnc32)C(O)C1O (stereo not drawn) | -4.2% |
| COc1cc(SC#N)ccc1N=Cc1c(C)[nH]n(-c2ccc(C)cc2)c1=O | -2% |
| O=C(Nc1ccc(S(=O)(=O)N2CCOCC2)cc1)C1CCN(S(=O)(=O)c2ccc(Cl)cc2)CC1 | 0.6% |
| COc1ccc(C2/C=C\CN(S(=O)(=O)c3cccs3)CC(=O)N2Cc2ccc(F)cc2)cc1 (stereo not drawn) | 10.5% |
| C[C@H]1CN([C@@H](C)CO)C(=O)c2cc(C3=CCCCC3)cnc2O[C@@H]1CN(C)C(=O)Cc1ccccc1 | -0.7% |
| C/C(=N\NC(=S)NCc1ccccc1)C1CCCCC1 | 21.2% |
| C/C(=N/NC(=O)CCc1ccccc1)c1ccco1 | -3.6% |
| COC(=O)c1ccccc1N=NNc1ccc([N+](=O)[O-])cc1 | -5.2% |
| Cc1cc(C(=O)OCC(=O)Nc2ccccc2Cl)c(C)o1 | -6.7% |

| Structure (SMILES) | inhibition |
| --- | --- |
| CCOCCCN1C(=O)C2C(C(=O)Nc3ccc(OCC)cc3)C3C=CC2(O3)C1C(=O)NC1CCCCC1 (stereo not drawn) | 74.4% (active) |
| CCCNC(=O)c1cnc(-c2ccccc2)nc1-c1ccccc1 | 12% |
| CCOc1ccc(CN2CCC(n3nccc3NC(=O)C3CC3)CC2)cc1CO | 3.8% |
| CN(CC(=O)Nc1ccc(F)cc1)CC(=O)Nc1ccc(Cl)c(S(=O)(=O)N2CCOCC2)c1 | -1% |
| S=c1[nH]ccn1-c1ccc(Cl)cc1 | -3.9% |
| CCN(CC)CCCNC(=O)CCn1nc(-c2ccc(Cl)cc2)ccc1=O | 2.5% |
| COc1cccc(NC(=O)C(=O)c2cn(CC(=O)N3CCOCC3)c3ccccc23)c1 | 6% |
| COc1cccc(CN(C)CC2CCCN(CCc3ccc(Cl)cc3)C2)c1OC (stereo not drawn) | 3.7% |
| CCN1CCN(c2ccc(S(=O)(=O)N3CCCCC3)cc2NC(=O)c2cccc(NC(C)=O)c2)CC1 | 1.9% |
| CC1(C(=O)NCCc2c[nH]c3ccccc23)C=CC2(CCCCC2)N1C(=O)c1ccccc1 (stereo not drawn) | -1.9% |
| O=C(c1ccncc1)N1CCN(S(=O)(=O)c2cc(C(F)(F)F)cc(C(F)(F)F)c2)CC1 | -2.1% |
| Cc1ccc(NC(=O)CN(C)C(=O)COC(=O)c2nccnc2N)cc1 | -1.8% |
| CCCNC(=O)C1(C)CCN(C(=O)c2cc(F)ccc2C)C1 (stereo not drawn) | 0.9% |
| CCCCN(C)CCNC(=O)CSCc1ccc(C)cc1 | 2.3% |
| Nc1ccccc1SC(C[N+](=O)[O-])c1ccccc1 (stereo not drawn) | 43.8% (active) |
| Cc1nn(C(C)CC(=O)O)c(C)c1C (stereo not drawn) | 3.3% |
| Cc1c(NC(=O)C(C)Oc2cccc(Cl)c2)c(=O)n(-c2ccccc2)n1C (stereo not drawn) | -5% |
| COc1ccc(C(O)c2nc(-c3ccc(OC)nc3)cs2)cc1 (stereo not drawn) | -1.3% |
| CS(=O)(=O)c1ccc(Cl)c(NC(=O)COC(=O)c2cccc(S(=O)(=O)N3CCCC3)c2)c1 | 8.6% |
| Cc1cccc(-n2c(O)c(C=Nc3ccccc3N)c(=O)[nH]c2=O)c1 | 108% (active) |
| Nc1nc2c(ncn2[C@@H]2O[C@H](CNCc3ccc(OCCCN4CCOCC4)cc3)[C@@H](O)[C@H]2O)c(=O)[nH]1 | -4.2% |
